The results in this text go back to PubChem BioAssay (NCI).

This is part of a sample that, as a whole, favours compounds with a hit. Of some 83,000 tested, about 20% had one in any assay.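 Single-dose data. Exposure time 48 hours. Values below 10 considered active.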 Unmarked numbers belong to inactive results. Calls of active or inactive are those of the source.

Among the test systems are SR leukemia; RPMI-8226 leukemia; OVCAR-8 ovarian; OVCAR-5 ovarian; OVCAR-4 ovarian; SK-OV-3 ovarian; IGROV1 ovarian; OVCAR-3 ovarian; HS 578T breast; NCI/ADR-RES ovarian; T-47D breast; BT-549 breast; MDA-MB-435 melanoma; SW-620 colon; MCF7 breast; HCT-116 colon; HCC-2998 colon; KM12 colon; MDA-MB-468 breast.
Common to all, as to test: NCI-60 one-dose screen, 48 h (100 = growth as untreated, 0 = no growth, -100 = all killed)
Common to all, as to details: 10 µM unless noted

With `CC(=O)OC[C@@]1(C)C2CC[C@]3(C)C(CC=C4C5CC(C)(C)CC[C@]5(C(=O)Nc5ccc(Br)cc5)CC[C@]43C)[C@@]2(C)C[C@@H](OC(C)=O)[C@@H]1OC(C)=O` (some centres not stated), the growth with SR leukemia is 32%; in the experiment with RPMI-8226 leukemia, 14.5%; in the experiment with OVCAR-8 ovarian it was 35.9%; in the experiment with OVCAR-5 ovarian it was 92.8%; with OVCAR-4 ovarian, 42%; with SK-OV-3 ovarian, 44%. The growth was 57.3% in the experiment on IGROV1 ovarian; 45% in the experiment with OVCAR-3 ovarian; 80.5% with HS 578T breast; 42.5% in the experiment on NCI/ADR-RES ovarian; 16.5% with T-47D breast; 43.7% in the experiment on BT-549 breast. For the same compound, the growth in the experiment with MDA-MB-435 melanoma was 47.8%; in the experiment with SW-620 colon, 39.9%; with MCF7 breast, 28.2%; in the experiment with HCT-116 colon, 24.6%; in the experiment with HCC-2998 colon, 38%; in the experiment with KM12 colon, 46.4%. Also, the growth in the experiment on MDA-MB-468 breast is 4.65% (active).
Regarding `Cn1cc(-c2nc(N)nnc2-c2c[nH]c3ccc(Br)cc23)c2cccnc21`, the growth in the experiment with SR leukemia is 29.1%; in the experiment with RPMI-8226 leukemia it was 45%; in the experiment with OVCAR-8 ovarian, 47.9%; in the experiment on OVCAR-5 ovarian, 80.3%; in the experiment on OVCAR-4 ovarian it was 71.1%; in the experiment with SK-OV-3 ovarian, 61.8%. Moreover, the growth is 46.2% with IGROV1 ovarian; 29.2% in the experiment on OVCAR-3 ovarian; 33.9% in the experiment on HS 578T breast; 78.7% in the experiment on NCI/ADR-RES ovarian; 62.5% in the experiment with T-47D breast; 33.9% with BT-549 breast. In addition, the growth with MDA-MB-435 melanoma was 12%; in the experiment on SW-620 colon, 39.9%; with MCF7 breast, 21.4%; in the experiment on HCT-116 colon, 21.2%; in the experiment with HCC-2998 colon, 77%; with KM12 colon, 33.9%. Moreover, the growth in the experiment on MDA-MB-468 breast is 44.6%.
With `CN(C)c1nc(NCCNS(=O)(=O)c2ccc(C3=Nc4c(N)nc(N)nc4NC(c4ccc(Cl)cc4)C3)cc2)nc(Nc2ccc(F)cc2)n1` (configuration not stated), the growth with SR leukemia was 0.305% (active); with RPMI-8226 leukemia, -2.32% (active); with OVCAR-8 ovarian, 46.2%; in the experiment with OVCAR-5 ovarian it was 72.6%; in the experiment on OVCAR-4 ovarian it was 45.6%; in the experiment on SK-OV-3 ovarian it was 90.3%. Also, the growth in the experiment with IGROV1 ovarian is 51.5%; in the experiment on OVCAR-3 ovarian it was 51.9%; in the experiment with HS 578T breast it was 56.3%; in the experiment on NCI/ADR-RES ovarian, 94.4%; in the experiment with T-47D breast, 33.8%; in the experiment with BT-549 breast, 15.4%. Moreover, the growth is 32.3% in the experiment with MDA-MB-435 melanoma; 33.4% in the experiment with SW-620 colon; 2.35% (active) in the experiment on MCF7 breast; 15.3% in the experiment with HCT-116 colon; -0.0718% (active) in the experiment with HCC-2998 colon; 19.4% with KM12 colon. Moreover, the growth in the experiment with MDA-MB-468 breast was -35.5% (active).
As for `COc1cc2oc(-c3cccc(NC(=O)[C@H](Cc4ccccc4)NC(=O)OC(C)(C)C)c3)cc(=O)c2c(OC)c1OC`, the growth in the experiment with SR leukemia is 22.5%; in the experiment on RPMI-8226 leukemia, 22.7%; in the experiment on OVCAR-8 ovarian, 26.7%; in the experiment with OVCAR-5 ovarian, 80.8%; in the experiment on OVCAR-4 ovarian, 41.4%; in the experiment on SK-OV-3 ovarian it was 78.7%. For the same compound, the growth in the experiment on IGROV1 ovarian was 32.7%; in the experiment with OVCAR-3 ovarian, 36.3%; in the experiment with HS 578T breast, 16.4%; with NCI/ADR-RES ovarian, 29.6%; in the experiment with T-47D breast it was 38.7%; in the experiment with BT-549 breast it was 28.7%. Further, the growth in the experiment on MDA-MB-435 melanoma was 61.9%; in the experiment on SW-620 colon, 43.3%; in the experiment with MCF7 breast, 22.1%; in the experiment on HCT-116 colon, 15.1%; with HCC-2998 colon, 69.6%; in the experiment with KM12 colon, 19.5%. In the experiment on MDA-MB-468 breast, the growth was 41.8%.
Consider `O=[N+]([O-])c1ccc(/C=C/c2nc3ccccc3n3c(=S)[nH]nc23)cc1`, for which the growth with SR leukemia was 71.6%; in the experiment on RPMI-8226 leukemia, 56.5%; with OVCAR-8 ovarian, 83%; in the experiment on OVCAR-5 ovarian it was 89.1%; with OVCAR-4 ovarian it was 82.5%; in the experiment on SK-OV-3 ovarian, 105%. Also, the growth is 78.3% with IGROV1 ovarian; 69.9% in the experiment with OVCAR-3 ovarian; 75.7% with HS 578T breast; 85.2% in the experiment with NCI/ADR-RES ovarian; 67.5% with T-47D breast; 59.1% in the experiment with BT-549 breast. Moreover, the growth with MDA-MB-435 melanoma was 82.8%; in the experiment on SW-620 colon it was 87.3%; in the experiment with MCF7 breast, 51.2%; with HCT-116 colon it was 70.6%; in the experiment with HCC-2998 colon, 93.4%; in the experiment on KM12 colon, 79.3%. In addition, the growth with MDA-MB-468 breast was 66.5%.
Turning to `Cn1cc(-c2nc(N)nnc2-c2c[nH]c3ccc(F)cc23)c2cc(Br)cnc21`, the growth was 3.88% (active) in the experiment with SR leukemia; -6.78% (active) with RPMI-8226 leukemia; 0.188% (active) in the experiment with OVCAR-8 ovarian; 14.9% in the experiment with OVCAR-5 ovarian; 29.8% in the experiment on OVCAR-4 ovarian; 19.8% with SK-OV-3 ovarian. Moreover, the growth in the experiment on IGROV1 ovarian is 15.8%; in the experiment on OVCAR-3 ovarian it was -33.2% (active); in the experiment with HS 578T breast it was 35.8%; in the experiment with NCI/ADR-RES ovarian, 0.236% (active); in the experiment on T-47D breast it was 43.5%; with BT-549 breast it was -42.4% (active). Besides, the growth was -39.4% (active) in the experiment with MDA-MB-435 melanoma; 17.2% in the experiment with SW-620 colon; 4.55% (active) in the experiment on MCF7 breast; -14.8% (active) in the experiment with HCT-116 colon; -40.9% (active) in the experiment with HCC-2998 colon; -21.7% (active) in the experiment on KM12 colon. Further, the growth with MDA-MB-468 breast was -20.2% (active).
In the case of `Cc1ccc(C2CC(c3ccc(S(=O)(=O)NCCNc4nc(Nc5ccc(F)cc5)nc(N(C)C)n4)cc3)=Nc3c(N)nc(N)nc3N2)cc1` (configuration not stated), the growth was -6.57% (active) in the experiment on SR leukemia; 6.3% (active) with RPMI-8226 leukemia; 52% with OVCAR-8 ovarian; 92.6% in the experiment with OVCAR-5 ovarian; 53.2% with OVCAR-4 ovarian; 101% in the experiment on SK-OV-3 ovarian. The growth with IGROV1 ovarian was 69.8%; in the experiment with OVCAR-3 ovarian, 67.5%; in the experiment on HS 578T breast, 65.2%; with NCI/ADR-RES ovarian, 88.9%; in the experiment with T-47D breast, 53%; in the experiment on BT-549 breast, 58%. Moreover, the growth is 55.2% in the experiment on MDA-MB-435 melanoma; 54.1% with SW-620 colon; 18.7% with MCF7 breast; 27.2% in the experiment with HCT-116 colon; 32.4% in the experiment on HCC-2998 colon; 40.9% in the experiment with KM12 colon. Moreover, in the experiment on MDA-MB-468 breast, the growth is -12.8% (active).
Regarding `COc1ccccc1C(=O)NN1C(=O)/C(=C/C2=Cc3ccccc3OC2)SC1=S`, the growth with SR leukemia is 92.1%; in the experiment with RPMI-8226 leukemia it was 88.6%; with OVCAR-8 ovarian, 99.9%; with OVCAR-5 ovarian, 109%; in the experiment on OVCAR-4 ovarian, 102%; in the experiment with SK-OV-3 ovarian, 94.5%. The growth was 107% in the experiment with IGROV1 ovarian; 107% in the experiment with OVCAR-3 ovarian; 111% with HS 578T breast; 107% with NCI/ADR-RES ovarian; 104% in the experiment on T-47D breast; 83.6% in the experiment with BT-549 breast. The growth in the experiment with MDA-MB-435 melanoma was 110%; in the experiment with SW-620 colon, 114%; in the experiment with MCF7 breast, 92.9%; with HCT-116 colon it was 95.7%; with HCC-2998 colon, 117%; in the experiment with KM12 colon, 99.5%. Moreover, the growth in the experiment with MDA-MB-468 breast is 115%.
